Activity calls are given as the source filed them. How the source made its calls: active means hit-call score of the fitted dose curve at least 0.9, where 1 is the maximum; inactive means score below 0.9.
Target: human CYP3A5, CYP3A5 (gene 1577) (UniProt P20815)
Assay: NVS_ADME_hCYP3A5: NovaScreen (NVS) CYP450-related Enzyme Activity (ADME) Assay for human CYP3A5
Procedure: NVS_ADME_hCYP3A5 is a biochemical, single-readout assay that uses extracted gene-proteins in a cell-free assay. Measurements were taken 0.5 hour after chemical dosing in a 96-well plate.NVS_ADME_hCYP3A5 is one of one assay component(s) measured or calculated from the NVS_ADME_hCYP3A5 assay. It is designed to make measurements of enzyme activity, a form of enzyme reporter, as detected with fluorescence intensity signals by Fluorescence technology.Data from the assay component NVS_ADME_hCYP3A5 was analyzed into 1 assay endpoint. This assay endpoint, NVS_ADME_hCYP3A5, was analyzed in the positive analysis fitting direction relative to Acetonitrile as the negative control and baseline of activity. Using a type of enzyme reporter, loss-of-signal activity can be used to understand changes in the enzymatic activity as they relate to the gene CYP3A5. Furthermore, this assay endpoint can be referred to as a primary readout, because this assay has produced multiple assay endpoints where this one serves a enzymatic activity function. To generalize the intended target to other relatable targets, this assay endpoint is annotated to the cyp intended target family, where the subfamily is xenobiotic metabolism.
Binding assays used specific radioligands (tritiated, iodinated) with non-radioactive competitive displacement ligands in agonist or antagonist protocols (as indicated) and various reference compounds and inhibitors to titrate specific binding to receptors and transporters. Most enzyme assays (CYPs, kinases, phosphatases, proteases, HDACs) used recombinant protein and specific substrates (fluorescence mostly, some colorimetric and radioactive) and inhibitors, followed by a biochemical separation of substrate and product. All assays for the biochemical HTS were initially run in duplicate at a single concentration (10 uM for CYP450 assays and 25 uM for all others). […]

Chain of human CYP3A5, CYP3A5 (gene 1577) (P20815 whole entry, looked up): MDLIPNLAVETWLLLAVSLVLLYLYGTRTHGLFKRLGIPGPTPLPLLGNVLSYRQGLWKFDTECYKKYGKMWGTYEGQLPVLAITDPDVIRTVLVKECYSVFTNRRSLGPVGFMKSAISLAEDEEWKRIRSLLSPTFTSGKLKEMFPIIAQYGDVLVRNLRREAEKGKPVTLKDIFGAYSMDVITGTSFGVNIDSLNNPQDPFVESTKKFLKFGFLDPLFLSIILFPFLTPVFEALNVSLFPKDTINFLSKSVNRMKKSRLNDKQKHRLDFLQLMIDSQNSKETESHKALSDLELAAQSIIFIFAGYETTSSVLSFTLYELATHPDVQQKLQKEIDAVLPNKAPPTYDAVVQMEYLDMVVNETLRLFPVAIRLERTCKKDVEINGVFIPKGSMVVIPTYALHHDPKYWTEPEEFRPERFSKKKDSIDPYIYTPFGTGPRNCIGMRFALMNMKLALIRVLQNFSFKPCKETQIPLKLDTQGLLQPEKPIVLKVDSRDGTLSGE

Structure (SMILES)	AC50	outcome
Clc1ccc(C2(Cn3cncn3)CC(Br)CO2)c(Cl)c1 (stereo not drawn)	0.557 µM (active)	–
COC(=O)Nc1cccc(OC(=O)Nc2cccc(C)c2)c1	–	inactive
COP(=S)(OC)Oc1ccc(Sc2ccc(OP(=S)(OC)OC)cc2)cc1	13.5 µM (active)	–

Source: PubChem BioAssay AID2283109 (EPA ToxCast)
